Data as given in PubChem BioAssay AID1159580 (chemical genetic matrix, 2015).
Values joined by “and” are separate entries in the source; they are usually repeats but may differ in a detail not shown here. Equal entries are not always repeated. About 2,000 (36%) of roughly 5,500 compounds were called active. About 18% were inconclusive and are not listed. Cut-off read from the data, not from the text of the source: active = normalized growth mostly below about 0.91 (no sharp cut-off); inconclusive = no clear call, values can overlap the other calls; inactive = mostly above about 0.92. The list shows a part of the results.

Assay: chemical genetic growth profiling, strain panel (AID 1159580);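 note: tested at 20 µM; growth read once vehicle control cultures reached saturation at 30 °C; 1 = growth at the plate median or of vehicle wells; lower values mean less growth of the strain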
Conditions: growth OD

Measured: normalized growth

Nc1nc(N)c2nc(-c3ccccc3)c(N)nc2n1
inactive: S. cerevisiae deletion strains, locus YJR075W, strain HOC1, active compounds read low 1.01 | S. cerevisiae deletion strains, locus YKL009W, strain mrt4, active compounds read low 1.02 | S. cerevisiae deletion strains, locus YKL068W, active compounds read low 1 | S. cerevisiae deletion strains, locus YKL085W, strain MDH1 (second series), active compounds read low 1.01 | S. cerevisiae deletion strains, locus YKL085W, strain MDH1, active compounds read low 1.01 | S. cerevisiae deletion strains, locus YKL160W, strain elf1, active compounds read low 1 | S. cerevisiae deletion strains, locus YKL190W, strain CNB1, active compounds read low 1 | S. cerevisiae deletion strains, locus YKR001C, strain vps1, active compounds read low 1.02 | S. cerevisiae deletion strains, locus YKR026C, strain gcn3, active compounds read low 1.01 | S. cerevisiae deletion strains, locus YKR091W, strain srl3, active compounds read low 0.998 | S. cerevisiae deletion strains, locus YLL001W, strain dnm1, active compounds read low 1 | S. cerevisiae deletion strains, locus YLL026W, active compounds read low 0.999 | S. cerevisiae deletion strains, locus YLL041C, strain sdh2, active compounds read low 0.999 | S. cerevisiae deletion strains, locus YLR027C, strain aat2, active compounds read low 1.01 | S. cerevisiae deletion strains, locus YLR039C, strain RIC1, active compounds read low 1.04 | S. cerevisiae deletion strains, locus YLR058C, strain SHM2, active compounds read low 1 | S. cerevisiae deletion strains, locus YLR102C, strain apc9, active compounds read low 1.01 | S. cerevisiae deletion strains, locus YLR113W, strain HOG1, active compounds read low 1 | S. cerevisiae deletion strains, locus YLR221C, strain rsa3, active compounds read low 0.975 | S. cerevisiae deletion strains, locus YLR258W, strain gsy2, active compounds read low 0.999 | S. cerevisiae deletion strains, locus YLR262C, strain YPT6 (second series), active compounds read low 1.02 | S. cerevisiae deletion strains, locus YLR262C, strain YPT6, active compounds read low 1 | S. cerevisiae deletion strains, locus YLR268W, strain sec22, active compounds read low 1.05 | S. cerevisiae deletion strains, locus YLR320W, strain mms22, active compounds read low 0.99 | S. cerevisiae deletion strains, locus YLR330W, strain CHS5, active compounds read low 1.01 | S. cerevisiae deletion strains, locus YLR342W, strain FKS1 (second series), active compounds read low 1.02 | S. cerevisiae deletion strains, locus YLR342W, strain FKS1, active compounds read low 0.996 | S. cerevisiae deletion strains, locus YLR357W, strain rsc2, active compounds read low 1.01 | S. cerevisiae deletion strains, locus YLR370C, strain arc18, active compounds read low 0.995 | S. cerevisiae deletion strains, locus YLR371W, strain rom2, active compounds read low 1.01 | S. cerevisiae deletion strains, locus YLR384C, strain iki3, active compounds read low 1.01 | S. cerevisiae deletion strains, locus YLR418C, strain cdc73, active compounds read low 0.972 | S. cerevisiae deletion strains, locus YML016C, strain PPZ1, active compounds read low 0.999 | S. cerevisiae deletion strains, locus YML032C, strain rad52, active compounds read low 1.02 | S. cerevisiae deletion strains, locus YML120C, strain ndi1, active compounds read low 1.02 | S. cerevisiae deletion strains, locus YML124C, strain tub3, active compounds read low 1.01 | S. cerevisiae deletion strains, locus YMR058W, strain fet3, active compounds read low 1.01 | S. cerevisiae deletion strains, locus YMR078C, strain ctf18, active compounds read low 1 | S. cerevisiae deletion strains, locus YMR125W, strain sto1, active compounds read low 1 | S. cerevisiae deletion strains, locus YMR129W, active compounds read low 0.998 | S. cerevisiae deletion strains, locus YMR205C, strain PFK2, active compounds read low 1.01 | S. cerevisiae deletion strains, locus YMR223W, strain ubp8, active compounds read low 0.994 | S. cerevisiae deletion strains, locus YMR231W, strain pep5, active compounds read low 0.997 | S. cerevisiae deletion strains, locus YMR263W, strain SAP30, active compounds read low 1 and 0.995 | S. cerevisiae deletion strains, locus YMR307W, strain GAS1, active compounds read low 1.04 and 1.01 | S. cerevisiae deletion strains, locus YNL067W, strain RPL9B, active compounds read low 0.995 | S. cerevisiae deletion strains, locus YNL071W, strain lat1, active compounds read low 0.996 | S. cerevisiae deletion strains, locus YNL153C, strain GIM3, active compounds read low 1 | S. cerevisiae deletion strains, locus YNL175C, strain NOP13, active compounds read low 0.987 | S. cerevisiae deletion strains, locus YNL183C, strain NPR1, active compounds read low 0.933 | S. cerevisiae deletion strains, locus YNL197C, strain WHI3, active compounds read low 0.967 | S. cerevisiae deletion strains, locus YNL209W, strain ssb2, active compounds read low 1 | S. cerevisiae deletion strains, locus YNL224C, strain SQS1, active compounds read low 0.995 | S. cerevisiae deletion strains, locus YNL233W, strain BNI4, active compounds read low 1 | S. cerevisiae deletion strains, locus YNL248C, strain rpa49, active compounds read low 0.969 | S. cerevisiae deletion strains, locus YNL250W, strain rad50, active compounds read low 1 | S. cerevisiae deletion strains, locus YNL271C, strain bni1, active compounds read low 1.01 | S. cerevisiae deletion strains, locus YNL298W, strain CLA4, active compounds read low 1.03 | S. cerevisiae deletion strains, locus YNL307C, strain MCK1, active compounds read low 1.01 | S. cerevisiae deletion strains, locus YNL322C, strain KRE1 (second series), active compounds read low 1.01 | S. cerevisiae deletion strains, locus YNL322C, strain KRE1, active compounds read low 1 | S. cerevisiae deletion strains, locus YNR049C, strain mso1, active compounds read low 0.993 | S. cerevisiae deletion strains, locus YNR052C, strain pop2, active compounds read low 1.01 | S. cerevisiae deletion strains, locus YOL006C, strain TOP1, active compounds read low 1.02 | S. cerevisiae deletion strains, locus YOL012C, strain htz1 0.947 | S. cerevisiae deletion strains, locus YOL147C, strain pex11, active compounds read low 1.01 | S. cerevisiae deletion strains, locus YOR001W, strain rrp6, active compounds read low 1.01 | S. cerevisiae deletion strains, locus YOR061W, strain CKA2, active compounds read low 0.999 | S. cerevisiae deletion strains, locus YOR069W, strain VPS5, active compounds read low 1 | S. cerevisiae deletion strains, locus YOR070C, strain gyp1, active compounds read low 0.991 | S. cerevisiae deletion strains, locus YOR080W, strain dia2, active compounds read low 1.01 | S. cerevisiae deletion strains, locus YOR083W, strain WHI5 (second series), active compounds read low 0.969 | S. cerevisiae deletion strains, locus YOR083W, strain WHI5, active compounds read low 0.989 | S. cerevisiae deletion strains, locus YOR106W, strain vam3, active compounds read low 1.02 | S. cerevisiae deletion strains, locus YOR136W, strain idh2, active compounds read low 0.993 | S. cerevisiae deletion strains, locus YOR144C, strain elg1, active compounds read low 1.01 | S. cerevisiae deletion strains, locus YOR184W, strain ser1, active compounds read low 0.98 | S. cerevisiae deletion strains, locus YOR231W, strain MKK1, active compounds read low 1.01 | S. cerevisiae deletion strains, locus YOR265W, strain rbl2, active compounds read low 0.996 | S. cerevisiae deletion strains, locus YOR270C, strain vph1, active compounds read low 1.01 | S. cerevisiae deletion strains, locus YOR290C, strain snf2, active compounds read low 0.991 | S. cerevisiae deletion strains, locus YOR316C, strain cot1, active compounds read low 1.01 | S. cerevisiae deletion strains, locus YPL051W, strain arl3, active compounds read low 0.993 | S. cerevisiae deletion strains, locus YPL055C, strain LGE1, active compounds read low 1.02 | S. cerevisiae deletion strains, locus YPL078C, strain atp4, active compounds read low 1.01 | S. cerevisiae deletion strains, locus YPL106C, strain sse1, active compounds read low 0.995 | S. cerevisiae deletion strains, locus YPL240C, strain hsp82, active compounds read low 1 | S. cerevisiae deletion strains, locus YPL241C, strain CIN2, active compounds read low 1 and 0.998 | S. cerevisiae deletion strains, locus YPL256C, strain CLN2, active compounds read low 0.99 | S. cerevisiae deletion strains, locus YPR119W, strain clb2, active compounds read low 1 | S. cerevisiae deletion strains, locus YPR141C, strain kar3, active compounds read low 1.01 | S. cerevisiae deletion strains, locus YPR163C, strain tif3, active compounds read low 1.02 | S. cerevisiae deletion strains, locus YPR167C, strain met16, active compounds read low 1.01 | S. cerevisiae deletion strains, strain wtn01, active compounds read low 1.01 | S. cerevisiae strains, strain wild type, active compounds read low 0.997
